The results in this text go back to PubChem BioAssay.

Structures are written as SMILES. A number with no mark means an inactive call. Active and inactive are the calls of the source. No rule for the calls is given here.

Test [1] concerns Botulinum neurotoxin type F light chain protease (Clostridium botulinum). As to the kind of experiment: Clostridium botulinum type F light chain protease inhibitors, microsphere substrate cleavage, validation (AID 588459). To be noted: multiplex microsphere protease substrate cleavage assay, flow cytometry; at 10 µM; stronger effect = higher value. A general note: A flow cytometer gives signals particle by particle.

In test [2] the target is Botulinum neurotoxin type A (Clostridium botulinum) (UniProt P0DPI0). As to the kind of experiment: BoNT/A light chain protease inhibitors, biochemical, multiplex microsphere flow cytometry, validation set (AID 588460). Conditions: at 10 µM, stronger effect = higher value.
Test [3] deals with Lethal factor (Bacillus anthracis) (UniProt P15917). As to the kind of experiment: Bacillus anthracis lethal factor inhibition, microsphere flow cytometry protease assay, validation at 10 µM (AID 588461). Conditions: multiplex microsphere protease cleavage assay, stronger effect = higher value.

One may read the inhibition as the relative decrease from the control value, in per cent. With `COc1ccc(C2OC[C@H]3O[C@H](O)[C@H](NC(C)=O)[C@@H](O)[C@@H]3O2)cc1` (some centres not stated), the inhibition is -3.6% in test [1], -1.7% in test [2] and -9.6% in test [3].

`CCc1cc2c(C)cc(=O)oc2cc1OC(=O)C1CCCN1C(=O)OC(C)(C)C` (configuration not stated): the inhibition in test [1] is 0.1%; in test [2], -1.6%; in test [3], -1.1%.

With `Cn1c2c(c(=O)[nH]c1=O)C(c1ccc(O)cc1)C1=C(N2)c2ccccc2C1=O` (configuration not stated), the inhibition in test [1] was -0.8%; in test [2], -0.5%; in test [3], 3.1%.

Take `COc1cc(-c2nnc(-c3cccs3)o2)cc(OC)c1OC`: the inhibition in test [1] was 1.3%; in test [2] it was 1.7%; in test [3] it was 4.3%.

As for `COc1ccc2c(c1OC)C(=O)NC(C)=C(C(=O)OC(C)(C)C)C2O` (configuration not stated), the inhibition in test [1] is 4.3%; in test [2], -0.4%; in test [3], -5.3%.

`CC[C@H]1OC(=O)[C@H](C)[C@@H](O[C@H]2C[C@@](C)(OC)[C@@H](O)[C@H](C)O2)[C@H](C)[C@@H](O[C@@H]2O[C@H](C)C[C@H](N(C)C)[C@H]2O)[C@](C)(O)C[C@@H](C)[C@@H]2N[C@@H](COCCOC)O[C@H]([C@H]2C)[C@]1(C)O`: the inhibition is 3.3% in test [1], 0.7% in test [2] and -1.4% in test [3].

Turning to `Cc1ccc2[nH]c3c(c2c1)CN(C(=O)CN1CCSCC1)CC3`, the inhibition in test [1] is 61.5% (active); in test [2], 3.7%; in test [3], 11.6%.

Consider `OCCN(Cc1nc(-c2ccc3c(c2)OCO3)no1)Cc1cccs1`, for which the inhibition is 2.4% in test [1], 0.4% in test [2] and 2% in test [3].

Turning to `Cc1ccc(C2CC(=O)C(C=NCCN3CCN(CC(=O)Nc4cc(C)cc(C)c4)CC3)=C(O)C2)cc1` (configuration not stated), the values for the inhibition in test [1], in test [2] and in test [3] were 2%, 0.6% and 0.4%, respectively.

`O=C(CCC1CCCN(C(=O)c2ccsc2)C1)NCc1ccc(F)c(F)c1` (configuration not stated): the inhibition in test [1] is 2.2%; in test [2] it was -0.6%; in test [3] it was -6.8%.

Take `Cn1nnnc1SCC1=C(C(=O)O)N2C(=O)[C@@H](NC(=O)[C@H](O)c3ccccc3)[C@H]2SC1`: the inhibition is 1% in test [1], 0.9% in test [2] and 1.9% in test [3].

Regarding `CN(C)CCC(c1ccccc1)c1ccccn1` (configuration not stated), the inhibition in test [1] was -2.8%; in test [2] it was -0.2%; in test [3] it was 2.6%.

With `Cc1cccc(Nc2ccccc2C(=O)O)c1C`, the inhibition is -3.6% in test [1], -1.1% in test [2] and -6% in test [3].

Take `O=C(NNC(=O)c1cccs1)c1ccco1`: the inhibition in test [1] was 1.9%; in test [2] it was -2.8%; in test [3], 0.2%.

For `O=C(CN1CC[n+]2c(-c3cccs3)csc21)c1ccc(Br)cc1`, the inhibition is 0.8% in test [1], -0.2% in test [2] and -1.6% in test [3].

In the case of `O=C(O)c1ccccc1OCCOc1ccccc1`, the inhibition in test [1] is 3.5%; in test [2], 2.5%; in test [3], 7.2%.

Consider `COC(=O)c1sccc1NC(=O)Nc1ccccc1F`, for which the inhibition was -1.2% in test [1], -1.3% in test [2] and 1.2% in test [3].

Consider `COc1ccc(C2CNC(=O)C2)cc1OC1CCCC1` (configuration not stated), for which the figures for the inhibition in test [1], in test [2] and in test [3] were 7.8%, -0.3% and 1%, respectively.

Turning to `Cc1c(OC(=O)CNC(=O)OC(C)(C)C)ccc2c3c(c(=O)oc12)CCC3`, the inhibition in test [1] was -2.7%; in test [2], -0.5%; in test [3], -2.2%.

As to `Cn1c(SCC(=O)c2ccccc2)nnc1-c1ccncc1`, the inhibition was 1.7% in test [1], 0.4% in test [2] and 3.4% in test [3].

Consider `O=C(CCCN1CCC(O)(c2ccc(Cl)cc2)CC1)c1ccc(F)cc1`, for which the results for the inhibition in test [1], in test [2] and in test [3] were -3.5%, 1.1% and 3.7%, respectively.

Take `CC(=O)OC(CC(=O)O)C[N+](C)(C)C` (configuration not stated): the inhibition in test [1] is 3.4%; in test [2], 0%; in test [3], -3.6%.

For `Cc1ccc(C(=O)COC(=O)c2cnccn2)cc1[N+](=O)[O-]`, the inhibition in test [1] was 2.8%; in test [2] it was -0.2%; in test [3], -5.2%.

Take `CC1=C(/C=C/C(C)=C/C=C/C(C)=C/C(=O)O)C(C)(C)CCC1`: the inhibition was 0.8% in test [1], -0.1% in test [2] and 0.4% in test [3].

Take `Cc1occc(=O)c1O`: the inhibition in test [1] was 2.1%; in test [2], 0.8%; in test [3] it was -1.7%.

Regarding `CN(C)CCN(Cc1ccccc1)c1ccccn1`, the inhibition was 2.2% in test [1], 0% in test [2] and -0.2% in test [3].

Consider `O=C(c1ccc(-c2ccccc2)c(F)c1)C1CCCN(C(=O)c2cncs2)C1` (configuration not stated), for which the inhibition was 0.6% in test [1], 0.5% in test [2] and 1.6% in test [3].

Regarding `CC(C)(C)OC(=O)NCCC(=O)Oc1ccc2ccc(=O)oc2c1`, the values for the inhibition in test [1], in test [2] and in test [3] were -1.5%, -0.8% and 0.5%, respectively.

Consider `O=C(O)[C@@H](O)c1ccccc1`, for which the results for the inhibition in test [1], in test [2] and in test [3] were -0.3%, 0% and -3.5%, respectively.

Consider `CC1(C)C(C=C(Cl)Cl)C1C(=O)N1CCN(Cc2ccccc2)CC1` (configuration not stated), for which the inhibition in test [1] was -0.6%; in test [2], 0.8%; in test [3], -5.5%.

In the case of `N#CCC(N)=C(C#N)C#N`, the inhibition in test [1] was -6%; in test [2] it was -2%; in test [3], -6%.

As for `COc1ccccc1C(CC(=O)Nc1ccccc1C)c1ccc(OC(C)C)cc1` (configuration not stated), the inhibition is -0.1% in test [1], -0.8% in test [2] and -7.4% in test [3].

Regarding `Cc1ccc2c(CC(=O)O)coc2c1`, the inhibition in test [1] was -2.9%; in test [2], -1.3%; in test [3] it was -1.1%.

As for `CN=C(NC#N)NCCSCc1nc[nH]c1C`, the inhibition in test [1] is -0.4%; in test [2], 0.9%; in test [3], -3.5%.

Consider `CC(=O)OCC(=O)[C@@]12OC3(CCCC3)O[C@@H]1C[C@H]1[C@@H]3CCC4=CC(=O)C=C[C@]4(C)[C@@]3(F)[C@@H](O)C[C@@]12C`, for which the inhibition in test [1] was 0.8%; in test [2], -0.9%; in test [3], -0.7%.

In the case of `Cc1cc(OC(C(=O)O)c2ccccc2)c2c(C)c(Cc3ccccc3)c(=O)oc2c1` (configuration not stated), the inhibition in test [1] is 2%; in test [2], -0.1%; in test [3], 1.7%.

Turning to `C[N+](C)(C)CCCC(=O)c1ccc2c(c1)OCO2`, the inhibition in test [1] is -4%; in test [2], -1.8%; in test [3] it was -6%.

`Cc1cccc(-n2c(Cc3ccccc3)n[nH]c2=S)c1`: the inhibition in test [1] is -1.9%; in test [2] it was -0.5%; in test [3] it was -2.9%.

In the case of `CCc1cc2c(=O)c(-c3nc(C)cs3)coc2cc1OC(C)C(=O)NCCO` (configuration not stated), the inhibition is -3.3% in test [1], -0.8% in test [2] and -2.1% in test [3].

Consider `Cc1nc2ccccc2c(=O)n1N`, for which the figures for the inhibition in test [1], in test [2] and in test [3] were 4.9%, 0.7% and -5.7%, respectively.

With `Clc1ccc2c(c1)[C@H]1OCC[C@H]1[C@@H](c1ccco1)N2`, the results for the inhibition in test [1], in test [2] and in test [3] were 0.3%, -0.7% and -4.1%, respectively.

As to `C[C@H](NC(=O)OC(C)(C)C)C(=O)NCC1CCC(C(=O)O)CC1` (some centres not stated), the inhibition in test [1] is 2.7%; in test [2], -2.2%; in test [3], -1.1%.

Take `c1ccc(Nc2ccccn2)nc1`: the results for the inhibition in test [1], in test [2] and in test [3] were 2.3%, -2.1% and -4.7%, respectively.

With `C=CCOc1ccc(C(=O)CC)cc1OC`, the inhibition in test [1] is 0.6%; in test [2] it was -0.5%; in test [3], -1.9%.

As for `CC(=O)NS(=O)(=O)c1ccc(N)cc1`, the inhibition in test [1] was 0.7%; in test [2] it was 1%; in test [3] it was 4.5%.

Take `O=C(Nc1ncc2c(n1)CC(c1ccco1)CC2=O)c1ccco1` (configuration not stated): the inhibition was -2.6% in test [1], -3.2% in test [2] and -10.4% in test [3].

As for `CC1(C)CC(C(CC(=O)N2CCCC2)Cc2ccccc2)CCO1` (configuration not stated), the inhibition in test [1] was -0.7%; in test [2], 0.6%; in test [3], 3.1%.

On to `COc1ccc(NC(=O)CC2C(=O)N(C)C(=S)N2Cc2ccncc2)cc1` (configuration not stated), for which the inhibition is -2.7% in test [1], -1.6% in test [2] and -9.6% in test [3].

With `O=C(CCNNC(=O)c1ccncc1)NCc1ccccc1`, the inhibition was 4.1% in test [1], 0.9% in test [2] and 5.5% in test [3].

As to `CC(CN1c2ccccc2Sc2ccccc21)N(C)C` (configuration not stated), the inhibition was -0.2% in test [1], -1.5% in test [2] and -11.5% in test [3].

Regarding `CCOC(=O)C(NC(C)=O)C(O)c1ccc([N+](=O)[O-])cc1` (configuration not stated), the figures for the inhibition in test [1], in test [2] and in test [3] were 7.5%, 2.6% and -2.3%, respectively.

For `CC(C)OC(=O)C1C2C=CC3(CN(CC4CCCO4)C(=O)C13)O2` (configuration not stated), the results for the inhibition in test [1], in test [2] and in test [3] were 0.2%, 0.8% and -2.9%, respectively.

`CC(NC(=O)c1cccnc1)C(=O)O` (configuration not stated): the inhibition was -0.3% in test [1], -0.4% in test [2] and -4.7% in test [3].

Take `COc1cc2c3c(c1)C(C)CC(C)(C)N3C(=O)C2=O` (configuration not stated): the inhibition is -6.7% in test [1], -1.3% in test [2] and -5.6% in test [3].

As for `CN(Cc1ccccc1)CC(O)COc1ccc(CNCc2cccnc2)cc1` (configuration not stated), the inhibition in test [1] is -3.8%; in test [2] it was 0.2%; in test [3], -5.3%.

Regarding `O=C(OCCNC(=O)c1ccc2ccccc2n1)c1ccc(F)cc1`, the inhibition is 1.8% in test [1], -0.7% in test [2] and 4.4% in test [3].

For the compound `CC(COc1ccccc1)N(CCCl)Cc1ccccc1` (configuration not stated), the inhibition in test [1] is 0.1%; in test [2], -2.7%; in test [3] it was -5.9%.

With `C=C(C)C(=O)Nc1ccc(NC(C)C)cc1`, the inhibition in test [1] is 0.4%; in test [2], -0.8%; in test [3] it was 5.7%.

With `COc1ccc2c(c1)c(=O)oc1cc3occ(C(C)(C)C)c3cc12`, the inhibition in test [1] was 1.2%; in test [2], 1.4%; in test [3], 6.9%.

As for `O=C1C(Cc2c[nH]c3ccccc23)NC(=S)N1Cc1ccccc1` (configuration not stated), the inhibition in test [1] is -0.2%; in test [2], 0.3%; in test [3], -1.8%.

Regarding `Fc1ccccc1CNCCC(Cc1ccccc1)c1ccc2c(c1)OCO2` (configuration not stated), the results for the inhibition in test [1], in test [2] and in test [3] were -8.9%, -0.6% and 1.9%, respectively.

On to `O=C(NCCN1CCOCC1)c1ccc(Cl)cc1`, for which the inhibition in test [1] was 2.4%; in test [2] it was 1.2%; in test [3], -2%.

Turning to `CC1(C)CC(=O)c2cnc(NC(=O)C3CCCC3)nc2C1`, the values for the inhibition in test [1], in test [2] and in test [3] were 1.2%, -1.3% and -3.2%, respectively.

`Cc1ccc(NC(=O)CSc2nc(O)c(Cc3ccccc3)c(=O)n2-c2ccccc2)cc1`: the figures for the inhibition in test [1], in test [2] and in test [3] were -0.8%, -0.6% and 2%, respectively.
